Assay outcomes (PubChem)
a7 integrin act = integrin-mediated muscular dystrophy alleviation activation | alpha7betagal myoblasts, beta-gal FDG fluorescence, 48 h | AID 624291 | Potency, µM (series often up to 38.3 µM), for inactives: top-dose activation, most hits filed as activators | 350,000 compounds, 0.064% hits;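 note: potency is the fitted concentration of half-maximal effect; 100% = response of the positive control SU9516; nearly all actives have a fitted effect of over 60% in size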
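Alpha7betagal+/- myoblasts (passage 13) were plated 16-24 hr, then exposed to compounds (1:260 dilution of DMSO stock) for 48 hours at 37C. After MPER lysis, β-galactosidase reporter activity was read as FDG fluorescence (ex 480/em 540) after 30 minutes.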
IL-1B inflam inh = inhibitors of inflammasome signaling (IL-1 beta secretion); THP-1 LPS/ATP IL-1B secretion, AlphaLISA, 16 h; active compounds read low; activity change, % at 57.5 µM; 360,000 compounds, 4.7% hits; AID 743279; in the data active = activity change below about -50%; inconclusive = mostly about -30% to -49%; note: % is set by controls: 0 for no effect and ±100 for the full control effect
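Secreted IL-1B measured by AlphaLISA bead assay after 16 h compound exposure of THP-1 cells; compounds (final up to 57.5 uM) added 1 h before LPS (250 ng/mL) and ATP (1.25 mM) stimulation; lower signal means less secretion.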
D3 ag = agonists of human D3 dopamine receptor | P35462 | 410,000 compounds, 0.58% hits | D3R DiscoveRx beta-arrestin cells, luminescence, 90 min | max activation, %; in the data active = max activation above about 30%; note: 0% is about no effect
Target sequence (P35462 whole entry, looked up): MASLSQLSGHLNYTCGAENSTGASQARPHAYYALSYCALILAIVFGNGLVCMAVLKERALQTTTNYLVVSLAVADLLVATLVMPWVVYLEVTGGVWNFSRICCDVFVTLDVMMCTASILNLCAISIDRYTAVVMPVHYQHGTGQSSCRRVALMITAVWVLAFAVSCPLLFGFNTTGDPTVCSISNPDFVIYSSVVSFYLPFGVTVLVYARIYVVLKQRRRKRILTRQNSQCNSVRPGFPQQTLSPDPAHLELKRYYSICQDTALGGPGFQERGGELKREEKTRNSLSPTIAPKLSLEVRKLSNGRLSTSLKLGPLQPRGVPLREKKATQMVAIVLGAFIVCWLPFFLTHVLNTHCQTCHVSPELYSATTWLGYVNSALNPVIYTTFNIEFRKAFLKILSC
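Agonist mode: compounds and dopamine controls were applied to plated cells for 90 min at 37 degrees C after an overnight attachment at 1500 cells/well. Luminescent read-out followed 30 - 60 minutes at room temperature with DiscoveRx detection reagent.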
DRD3 antagonist = blocks the human D3 dopamine receptor | P35462 | D3R cells, DiscoveRx beta-arrestin luminescence, antagonist mode; active compounds read low | max response, negative = inhibition, % | 360,000 compounds, 2.5% hits | AID 652054; in the data active = max response below about -50%; inconclusive = no clear call, values can overlap the other calls; note: % is set by controls: 0 for no effect and ±100 for the full control effect
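Cells plated overnight at 1500 cells/well, then exposed to library compounds with dopamine controls for 90 minutes at 37 degrees C. DiscoveRx reagent added for 30–60 minutes at room temperature; luminescence read, quantitative HTS format.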
ATXN2 expr inh = ATXN2 expression inhibition. HEK-293 ATXN2-luciferase reporter, luminescence, 24 h. Potency, µM (top dose mostly 57 µM), inactives show at the highest dose activity change, negative = inhibition, usual class: inhibitors. 360,000 compounds, 0.72% hits. AID 1745845; note: potency is the fitted concentration of half-maximal effect; % is set by controls: 0 for no effect and ±100 for the full control effect; nearly all actives have a fitted effect of over 55% in size
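ATXN2-luciferase reporter cells (luciferase flanked by upstream and downstream ATXN2 gene portions) were treated 24 h at 37 °C with compounds at up to 57 uM. SteadyGlo luminescence gave expression; GF-AFC fluorescence gave viability.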
S2 tox = cell viability loss in ATXN counter-screen. AID 651635. S2 cells (HEK-293 line with an ATXN2-luciferase reporter) viability, CellTiter-Fluor protease fluorescence, 24 h. Potency, µM (top dose mostly 56.7 µM), actives largely listed as cytotoxic. 400,000 compounds, 0.49% hits; note: potency is the fitted concentration of half-maximal effect; nearly all actives have a fitted effect of over 40% in size
* = called active by the depositor. Most compounds without a hit are left out; they make up all but 7% or so of the library. Unless noted, calls come from the whole dose curve; as a rule, active = well fitted curve in the direction sought with a large enough effect; inconclusive = small, poorly fitted or top-dose-only effect, or another doubt; inactive = no such curve, though single readings can be large; an effect the other way counts as inactive or inconclusive.

How did CC(C)(C)c1cc(CCC(=O)NNC(=S)NC(=O)c2ccccc2)cc(C(C)(C)C)c1O do in these assays?
a7 integrin act: -62%; IL-1B inflam inh: 169; D3 ag: -20; DRD3 antagonist: -79*; ATXN2 expr inh: -12%; S2 tox: inactive

Results for C=C1CC(COc2cc(=O)oc3ccccc23)(c2ccccc2)OC1=O (stereo not given) ?
a7 integrin act: -56%; IL-1B inflam inh: -117*; D3 ag: -15; DRD3 antagonist: -114*; ATXN2 expr inh: inconclusive

Results for CCCn1cc(CN2CCCC(C(=O)c3cccc(OC(C)C)c3)C2)c(C)n1 (stereo not given) ?
a7 integrin act: -47%; IL-1B inflam inh: 14; D3 ag: 1; DRD3 antagonist: -13; ATXN2 expr inh: -29%; S2 tox: inactive

Results for O=[N+]([O-])c1cc(S(=O)(=O)NCCN2CCOCC2)ccc1Sc1nnnn1-c1ccccc1 ?
a7 integrin act: -19%; IL-1B inflam inh: -100*; D3 ag: -3; DRD3 antagonist: 2; ATXN2 expr inh: -31%; S2 tox: inconclusive

How did O=C(NCCC1=CCCCC1)C1CCN(C(=O)c2ccc(Cl)cc2)CC1 do in these assays?
a7 integrin act: -8%; IL-1B inflam inh: 21; D3 ag: 7; DRD3 antagonist: -131*; ATXN2 expr inh: 20%; S2 tox: inactive

What do the screens show for `Cc1cc(N)n(-c2ncnc3scc(-c4ccc(Cl)cc4)c23)n1`?
a7 integrin act: 8%; IL-1B inflam inh: 32; D3 ag: 5; DRD3 antagonist: 5; ATXN2 expr inh: 1%; S2 tox: inactive

How did C=CC[C@H](CC(=O)NCCO)C(=O)N[C@H](COC(=O)[C@@H](CC=C)CC(=O)OC(C)(C)C)Cc1ccccc1 do in these assays?
a7 integrin act: 1%; IL-1B inflam inh: 8; D3 ag: 21; DRD3 antagonist: -18; ATXN2 expr inh: 4%; S2 tox: inactive

Results for CC(C)C[C@H]1COCCS(=O)(=O)N1Cc1ccccc1F ?
a7 integrin act: 3%; IL-1B inflam inh: 15; D3 ag: 42*; DRD3 antagonist: -4; ATXN2 expr inh: 4%; S2 tox: inactive

How did CSc1ccc(-c2cccc3nncn23)cc1 do in these assays?
IL-1B inflam inh: -17; D3 ag: 6; DRD3 antagonist: 17; ATXN2 expr inh: 11%; S2 tox: inactive

How did Fc1ccccc1NC(=S)NCCc1ccccc1 do in these assays?
a7 integrin act: -34%; IL-1B inflam inh: 39; D3 ag: 0; DRD3 antagonist: 9; ATXN2 expr inh: 48%; S2 tox: inactive

Results for Cc1nn(-c2ccccc2Cl)c(Cl)c1/C=C(\C#N)C(N)=O ?
a7 integrin act: -40%; IL-1B inflam inh: -74*; D3 ag: 2; DRD3 antagonist: 11; ATXN2 expr inh: -4%; S2 tox: inactive

What do the screens show for `COC(=O)c1sccc1NC(=O)c1c(F)c(F)c(F)c(F)c1F`?
a7 integrin act: -79%; IL-1B inflam inh: -102*; D3 ag: 18; DRD3 antagonist: 14; ATXN2 expr inh: inconclusive; S2 tox: inconclusive

How did COc1cccc(-c2onc3ccc(C4(C)OCCO4)cc23)c1 do in these assays?
a7 integrin act: 17%; IL-1B inflam inh: -87*; D3 ag: 32*; DRD3 antagonist: 27; ATXN2 expr inh: 1%; S2 tox: inactive

What do the screens show for `Cc1cccc(C)c1NC(=S)NNc1ncc(C(F)(F)F)cc1Cl`?
a7 integrin act: 21%; IL-1B inflam inh: 27; D3 ag: -2; DRD3 antagonist: 7; ATXN2 expr inh: 0%; S2 tox: inactive

Results for CCCn1c(SCC(=O)c2cc(C)c(C)cc2C)n[nH]c1=O ?
a7 integrin act: 3%; IL-1B inflam inh: -3; D3 ag: 4; DRD3 antagonist: -3; ATXN2 expr inh: -8%; S2 tox: inactive

Results for CC(=O)N1CCOc2ccc(S(=O)(=O)Nc3ccc(Cl)cn3)cc21 ?
a7 integrin act: 9%; IL-1B inflam inh: -5; D3 ag: -8; DRD3 antagonist: -5; ATXN2 expr inh: 11%; S2 tox: inactive

What do the screens show for `Oc1ccccc1C1SC(c2ccccc2O)SC(c2ccccc2O)S1` (stereo not given)?
a7 integrin act: -58%; IL-1B inflam inh: -89*; D3 ag: -9; DRD3 antagonist: -19; ATXN2 expr inh: 20µM*

How did O=C(c1cnc(N2CCN(c3ncccn3)CC2)c2ccccc12)N1CCN(c2ncccn2)CC1 do in these assays?
a7 integrin act: -21%; IL-1B inflam inh: -54*; D3 ag: 0; DRD3 antagonist: 273; ATXN2 expr inh: -17%; S2 tox: inactive

Results for COc1ccc(Cn2c(SCc3cc(C)ccc3C)nc3cc(OC)c(OC)cc3c2=N)cc1 ?
a7 integrin act: -68%; IL-1B inflam inh: -96*; D3 ag: 44*; DRD3 antagonist: 0

What do the screens show for `CN(C)c1nc(N/N=C/c2c[nH]c3ccccc23)nc(N2CCOCC2)n1`?
a7 integrin act: -45%; IL-1B inflam inh: inconclusive; D3 ag: 1; DRD3 antagonist: -9; ATXN2 expr inh: inconclusive; S2 tox: inactive

Results for Cc1ccc(C)c(OCCCNC2CCCC2)c1C ?
a7 integrin act: -68%; IL-1B inflam inh: -8; D3 ag: -15; DRD3 antagonist: -73*; ATXN2 expr inh: -27%; S2 tox: inactive

How did COc1ccc(/C=C\c2onc(C)c2S(=O)(=O)N2CCC(C(=O)Nc3cccc(Cl)c3)CC2)cc1 do in these assays?
D3 ag: 62*

How did COCCNc1nc(NCCN2CCNC2=O)c2sccc2n1 do in these assays?
IL-1B inflam inh: -71*; D3 ag: -7; DRD3 antagonist: inconclusive; ATXN2 expr inh: 1%; S2 tox: inactive

Results for COc1ccc(CCNC(=O)C2CCN(S(=O)(=O)c3ccc(SC)cc3)CC2)cc1 ?
a7 integrin act: -19%; IL-1B inflam inh: 21; D3 ag: 4; DRD3 antagonist: 0; ATXN2 expr inh: -5%; S2 tox: inactive

How did O=C(O)c1cccnc1SCC(=O)C12CC3CC(CC(C3)C1)C2 do in these assays?
a7 integrin act: 1%; IL-1B inflam inh: 35; D3 ag: -21; DRD3 antagonist: -13; ATXN2 expr inh: 6%; S2 tox: inactive

What do the screens show for `O=S(=O)(c1cccs1)N1CCN(c2ccnc3cc(Cl)ccc23)CC1`?
a7 integrin act: -44%; D3 ag: -1; DRD3 antagonist: inconclusive; ATXN2 expr inh: inconclusive; S2 tox: inactive

What do the screens show for `COc1ccccc1N1CCN(C(=O)c2cccc(S(=O)(=O)N3CCCCCC3)c2)CC1`?
a7 integrin act: -23%; IL-1B inflam inh: 4; D3 ag: -8; DRD3 antagonist: 6; ATXN2 expr inh: -12%; S2 tox: inactive

Results for O=C(COc1ccccc1Cl)Nc1ccc(N2CCCC2)cc1 ?
a7 integrin act: 22%; IL-1B inflam inh: -12; D3 ag: 4; DRD3 antagonist: 3; ATXN2 expr inh: 0%; S2 tox: inactive
